The panel holds about 79,000 compounds, 15% with a hit somewhere; the sample as a whole holds those more often. Values without a mark were called inactive. No stated cut-off is given here; in the data, active means growth inhibition above about 70%; inactive means the rest.
Assay: NCI Yeast Anticancer Drug Screen. Data for the sgs1 mgt1 strain (AID 161);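 further: 0% = growth of cultures given vehicle only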
Settings: S. cerevisiae sgs1 mgt1 strain, at 50.0 µM, active compounds read high
Procedure, shortened: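 Percent growth inhibition was derived by comparing compound-exposed mutant yeast with vehicle-exposed cultures. The strain carries alterations in DNA damage repair.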

| Structure (SMILES) | growth inhibition [%] |
| --- | --- |
| O=[N+]([O-])c1ccc(/C=C/C=C/c2ccccc2)c(Cl)c1 | -3.4 |
| O=c1[nH]n(-c2ccccc2)c(=O)cc1Cl | -4 |
| Nc1nc(N)c2cc(S(=O)(=O)c3cccc(C(F)(F)F)c3)ccc2n1 | 7.4 |
| COc1cc(/C=C(\C#N)C(=O)c2ccccc2)ccc1OCc1ccccc1 | -15.2 |
| CC1(C)/C(=C\CO)C2CCC1C2 (centres undefined) | 1.95 |
| COc1cc2c(cc1O)CC[C@@H]1C2CC[C@@]2(C)C1CC[C@@H]2O (some centres undefined) | -15.2 |
| Cc1ccc(N)cc1[N+](=O)[O-] | 6.2 |
| CCCNc1ccc(C2=NCCCN2)cc1 | -3.9 |
| Cc1cc(OCCO)cc(C)c1Cl | -16.4 |
| O=C(O)C(c1ccccc1)C(O)c1ccccc1 (centres undefined) | -22.7 |
| COC(=O)/C=C\C(=O)OC | -15.1 |
| N#CSc1cc(S(N)(=O)=O)ccc1N | 4.05 |
| O=[N+]([O-])c1ccc(N=Nc2ccccc2)cc1 | -1.1 |
| CCCC(=O)Nc1ccc2c(c1)CN1C(=O)c3ccccc3C1=N2 | 7.75 |
| Nc1nc(OCc2ccccc2)c2[nH]cnc2n1 | -48.1 |
| CC1(C)S(=O)(=O)OCCOS1(=O)=O | 6.75 |
| CC1CC(O)C2C3(C)CCCC2(COC3=O)C12CCC1(CCOC1=O)O2 (centres undefined) | 18.3 |
| CN(C)Cc1cc(C(C)(C)CC(C)(C)C)ccc1O | 6.3 |
| CC(=O)OCC1=CC2OC(=O)C3=COC(OC4OC(CO)C(O)C(O)C4O)C1C32 (centres undefined) | 10.3 |
